# CD11b adhes inh – inhibitors of human CD11b/CD18 binding to fibrinogen; K562 CD11b/CD18 adhesion to fibrinogen, ATPlite luminescence; Mn2+ added to activate the integrin; inhibition, % at 10 µM; actives 0.54% (n = 93,000);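 active = primary inhibition of 50% or more at 10 µM, then 40% or more on retest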
# CYP2C9 inhib – blocks human cytochrome P450 2C9. P11712. CYP2C9 Supersomes, luciferin-H conversion, luminescence. inhibition, % at 5 µM. actives 20% (n = 96,000);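 active = blocking of liver enzyme CYP2C9 beyond about 50% at 5 µM, limit read from the data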
# Target sequence (P11712 whole entry, looked up): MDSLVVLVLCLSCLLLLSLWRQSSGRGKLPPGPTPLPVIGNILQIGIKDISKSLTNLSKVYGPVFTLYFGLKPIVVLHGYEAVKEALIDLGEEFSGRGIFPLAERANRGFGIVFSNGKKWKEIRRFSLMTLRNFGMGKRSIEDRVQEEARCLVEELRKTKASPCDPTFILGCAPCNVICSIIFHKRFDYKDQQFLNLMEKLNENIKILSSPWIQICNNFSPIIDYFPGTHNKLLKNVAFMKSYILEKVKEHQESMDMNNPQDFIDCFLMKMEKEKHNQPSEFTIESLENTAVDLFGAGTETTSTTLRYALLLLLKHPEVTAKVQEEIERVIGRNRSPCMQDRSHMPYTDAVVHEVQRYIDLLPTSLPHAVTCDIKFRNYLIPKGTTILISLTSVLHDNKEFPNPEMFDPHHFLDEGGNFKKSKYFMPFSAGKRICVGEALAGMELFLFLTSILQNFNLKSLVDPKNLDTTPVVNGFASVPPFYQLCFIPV
# CYP2C19 inh – human CYP2C19 inhibition. P33261. CYP2C19 Supersomes, luciferin-H EGE luminescence, 30 min. inhibition, % at 5 µM. actives 21% (n = 96,000). AID 778;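 active = CYP2C19 inhibition above a set limit at 5 µM in the primary screen, cut at about 50% in these data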
# CYP2C19 act – activators of human cytochrome P450 2C19 | P33261 | recombinant CYP2C19, luciferin-H EGE luminescence; hits give high values; 0 = fully inhibited enzyme, 1 = untreated enzyme | 96,000 tested, under 10 active | activation factor at 5 µM;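 active = activation factor of at least 2 at 5 µM in the primary screen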
# Mac1 fbg enh – enhancers of human CD11b/CD18 binding to fibrinogen. P05107+P11215. K562 CD11b/CD18 adhesion to fibrinogen, ATPlite luminescence. activation, % at 10 µM. actives 0.07% (n = 93,000);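 active = 10 µM primary screen giving 50% or more activity, confirmed by 40% or more on retest at that dose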
# CYP2C9 activ – activators of human CYP2C9; P11712; recombinant CYP2C9, luciferin-H conversion, luminescence; hits give high values; factor 1 = untreated enzyme, 0 = blocked; activation factor at 5 µM; actives 1.4% (n = 96,000); AID 1024;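 active = activation factor of 2 or more for CYP2C9 at a 5 µM dose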
# Hits are given with their value; - = inactive; . = no result shown. In the library only some 28% were active in any assay of this set; here they are far more common.
SMILES,CD11b adhes inh,CYP2C9 inhib,CYP2C19 inh,CYP2C19 act,Mac1 fbg enh,CYP2C9 activ
Cc1cc(NC(=O)CSc2nc3cc4c(cc3c(=O)n2CCc2ccccc2)OCO4)no1,.,-,59,-,.,-
Cc1ccc(C(C(=O)NCc2ccco2)N(C(=O)CNC(=O)c2cccs2)c2c(C)cc(C)cc2C)cc1 (centres undefined),-,-,-,-,-,-
Nc1cc(C(=O)N2CCCC2)cc(C(=O)N2CCCC2)c1,-,-,-,-,-,-
COc1ccc(CCNC2CC(=O)N(CCc3ccccc3)C2=O)cc1OC (centres undefined),-,-,60,-,-,-
CSc1nc2nccc(-c3ccc(Oc4ccccc4)cc3)n2n1,-,56,51,-,-,-
O=C(COC(=O)c1cccnc1Nc1cccc(C(F)(F)F)c1)NC1CCS(=O)(=O)C1 (centres undefined),-,.,.,.,-,.
Cc1ccc2nc(SCC(=O)Nc3nnc(SCC(N)=O)s3)[nH]c2c1,-,-,-,-,-,-
CCC1(C)Cc2nc3[nH]c(=S)n(-c4ccc(C)cc4)c(=O)c3cc2CO1 (centres undefined),-,.,.,.,-,.
O=C(NC1CC1)c1cc(=O)c2ccccc2o1,.,-,-,-,.,-
O=C(O)CCCC(=O)Nc1ccccc1C(=O)N1CCCC1,-,-,-,-,-,-
Cc1ccc(-c2nc3ccccc3[nH]2)cc1NC(=S)NC(=O)c1ccccc1Br,.,63,-,-,.,-
CC(C)C(O)(C#CCN1CCCCC1)C(C)C,-,.,.,.,-,.
CC1=C(C(N)=O)C(c2ccccc2)n2nc(-c3cccc(C)c3)nc2N1 (centres undefined),-,-,50.3,-,-,-
O=C(Nc1nc2c(s1)CCCC2=O)c1cnccn1,-,-,-,-,-,-
CCCCCn1c(=O)c(F)cn(Cc2ccc(OC)c([N+](=O)[O-])c2)c1=O,-,51.5,-,-,-,-
Cc1ccccc1-n1c(C)cc(/C=N/NC(=O)c2ccncc2)c1C,-,51,-,-,-,-
O=C(O)c1cccc(S(=O)(=O)NCC2CCCO2)c1 (centres undefined),-,-,-,-,-,-
Cc1ccc2nc(-c3ccc(NC(=O)CN4C(=O)NC(C)(c5ccc(OC(F)F)cc5)C4=O)cc3)sc2c1 (centres undefined),-,.,.,.,-,.
COc1ccc(C2C3=C(CCCC3=O)Nc3nc(C(F)(F)F)nn32)c(OC)c1OC (centres undefined),-,-,-,-,-,-
COc1cccc(-n2nnnc2SCC(=O)N2CCCc3ccccc32)c1,-,-,52.3,-,-,-
O=C(Nc1cc(C(F)(F)F)ccc1N1CCCC1)c1cccnc1,-,-,-,-,-,-
O=S(=O)(c1cccc2nsnc12)N1CCOCC1,-,-,-,-,-,-
CCCN(CC(=O)Nc1ccc(Cl)cc1Cl)C(=O)/C=C/c1cc(OC)ccc1OC,-,.,.,.,-,.
O=C(NCCc1ccc(Cl)cc1)Nc1cccc(Cl)c1,.,-,-,-,.,-
O=C(Nc1cccc2ncccc12)c1cccnc1,-,-,-,-,-,-
SMILES,CD11b adhes inh,CYP2C9 inhib,CYP2C19 inh,CYP2C19 act,Mac1 fbg enh,CYP2C9 activ
N#Cc1c2n(c3c(=O)n(Cc4ccc(Cl)cc4)cnc13)CCCC2,-,62,100,-,-,-
CC1CCN(C(=O)CSc2nc3c(cnn3-c3ccccc3)c(=O)[nH]2)CC1,-,-,-,-,-,-
Cc1cccc(-n2ncc3c(N4CCC(C)CC4)ncnc32)c1,-,96.1,71.2,-,-,-
NC1=NC(c2cn(-c3ccccc3)nc2-c2cccs2)n2c(nc3ccccc32)N1 (centres undefined),-,-,-,-,-,-
CSc1nc(Sc2ccccc2)c2ccccc2n1,-,85,-,-,-,-
CCNc1nc(NCC)nc(SCCOC(=O)COc2ccc(Cl)cc2Cl)n1,-,-,-,-,-,-
O=C(NCc1ccc2c(c1)OCO2)c1c(F)c(F)c(F)c(F)c1F,-,-,81.3,-,-,-
O=S(=O)(NCCc1ccccc1F)c1cccc(S(=O)(=O)N2CCOCC2)c1,-,62,88,-,-,-
CCOC(=O)/C(C#N)=C\c1ccc(OCC(=O)Nc2ccc(C)cc2C)c(OC)c1,.,-,77.5,-,.,-
O=C(O)COc1ccc(NC(=O)c2ccco2)cc1,-,-,-,-,-,2.6
CCOC(=O)N1CCN(C(=O)COc2ccc(S(=O)(=O)Nc3ccc(OCC)cc3)cc2)CC1,-,50.6,-,-,-,-
COc1ccc(N2CCN(Cc3cc4c(cc3O)CCC4)CC2)cc1,-,92,-,-,-,-
CC(=O)Nc1ccc(Sc2ncccc2C(=O)Nc2ccc(F)cc2)cn1,-,-,-,-,-,-
COc1cccc(CNC(=O)c2ccc(S(=O)(=O)N3CCCC3)cc2)c1,-,86,-,-,-,-
Cc1ccc(-c2n[nH]c(=S)n2/N=C\c2ccco2)cc1,-,.,.,.,-,.
c1ccc(Cn2c(CN3CCCC3)nc3ccccc32)cc1,.,-,57.9,-,.,-
COc1c[nH]n(C2CCCCC2)c(=O)c1=O,-,-,-,-,-,-
O=C(C(Sc1ccccc1)c1ccccc1)N1CCN(c2ccccc2)CC1 (centres undefined),-,.,.,.,-,.
COc1ccc(C(=O)OCCNC(=O)c2c(Cl)nc3ccccn23)cc1,-,-,75.0,-,-,-
CCOCC(=O)Nc1ccc(S(=O)(=O)N2CCOCC2)cc1,-,-,-,-,-,-
COCCNC(=O)C1CCCN(c2ncccn2)C1 (centres undefined),-,-,-,-,-,-
COc1ccc2c(c1)c1nnc(SCC(=O)N3C(C)CCCC3C)nc1n2C (centres undefined),.,65.5,-,-,.,-
CCCCC(CC)CNC(=O)C1C2C=CC(C2)C1C(=O)O (centres undefined),-,-,-,-,-,-
COc1ccc(-c2cc(C(F)F)n3ncc(C(=O)N4CCSCC4)c3n2)cc1,-,76,-,-,-,-
O=C(CSc1nnnn1-c1cccc2c1CCCC2)N1CCOCC1,-,-,-,-,-,2.2
SMILES,CD11b adhes inh,CYP2C9 inhib,CYP2C19 inh,CYP2C19 act,Mac1 fbg enh,CYP2C9 activ
Cn1c(SCc2nc3ccccc3[nH]2)nnc1-c1ccccn1,-,-,69,-,-,-
CCC1CCCCN1C(=O)CCCOc1ccccc1 (centres undefined),-,-,50,-,-,-
c1ccc(-c2nnc3sc(-c4ccncc4)nn23)cc1,-,-,-,-,-,-
COc1ccccc1-c1cc(-c2cc(Cl)ccc2O)n[nH]1,-,-,-,-,-,-
COc1cc2c(C(=O)N3CCN(C)CC3)c(C)oc2cc1Br,-,-,-,-,-,-
COc1cc(/C=N/n2cnc3scc(-c4cccs4)c3c2=O)cc(OC)c1OC,-,.,.,.,-,.
